The panel holds about 79,000 compounds, 15% with a hit somewhere; the sample as a whole holds those more often. No stated cut-off is given here; in the data, active means growth inhibition above about 70%; inactive means the rest.
Legend:
[1] = NCI Yeast Anticancer Drug Screen. Data for the rad50 strain (AID 155);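 further: 0% = growth of vehicle-only cultures of the same strain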; details: S. cerevisiae rad50 strain growth inhibition; at 50.0 µM; hits give high values
Method in brief: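 Genetically altered yeast (DNA repair pathway); compound treatment; growth inhibition vs vehicle ctrl.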

[2] = NCI Yeast Anticancer Drug Screen. Data for the mec2-1 strain (AID 157); details: S. cerevisiae mec2-1 strain, at 50.0 µM, hits give high values
Method in brief: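 Using mec2-1 yeast: add compound, measure growth, express inhibition versus vehicle-treated cultures.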

[3] = NCI Yeast Anticancer Drug Screen. Data for the sgs1 mgt1 strain (AID 161);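 further: 0% = growth of cultures given vehicle only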; details: S. cerevisiae sgs1 mgt1 strain, at 50.0 µM, hits give high values
Method in brief: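 Yeast cells carrying a defined DNA-repair defect were exposed to test compounds. Growth inhibition was measured relative to vehicle-treated controls.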

[4] = NCI Yeast Anticancer Drug Screen. Data for the cln2 rad14 strain (AID 165);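 further: 0% = growth equal to vehicle treated cultures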; details: S. cerevisiae cln2 rad14 strain, at 50.0 µM, hits give high values
Method in brief: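 Yeast strain cln2 rad14, bearing defects in cell cycle control and DNA repair, serves as the test system; values reflect growth inhibition compared with vehicle.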

[5] = NCI Yeast Anticancer Drug Screen. Data for the bub3 strain (AID 167); details: S. cerevisiae bub3 mutant strain, at 50.0 µM, hits give high values
Method in brief: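 Yeast carrying a defined mutation is treated with each compound, and growth is compared with that of vehicle-exposed cells to give inhibition.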

[6] = NCI Yeast Anticancer Drug Screen. Data for the mlh1 rad18 strain (AID 175); details: S. cerevisiae mlh1 rad18 strain growth inhibition; at 50.0 µM; hits give high values
Method in brief: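 Steps: expose repair-defective yeast to compound; measure growth; express inhibition against vehicle-treated controls.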

Measured: growth inhibition

[Cl][Eu]([Cl])[Cl]
inactive: [1] 22.4% | [2] 17.9% | [3] 24.2% | [4] 42.9% | [5] 34.2% | [6] 19.8%

COC1(OC)CCC(OC)(OC)C(OC)(OC)C1(OC)OC
inactive: [1] 4.75% | [2] 8.1% | [3] 11.7% | [4] -4.2% | [5] -16.2% | [6] 2.75%

CCC[CH2][Ge]([Cl])([Cl])[CH2]CCC
inactive: [1] 28.6% | [2] 30.8% | [3] 30.9% | [4] 14.9% | [5] 40.9% | [6] 33.4%

NC(=O)c1n[nH]c(C2OC(CO)C(O)C2O)n1 (stereo not given)
inactive: [1] -1.5% | [2] -6.8% | [3] 0.9% | [4] -15.7% | [5] 5.75% | [6] -7.5%

C=C(C)COC(=O)Nc1cccc(Cl)c1
inactive: [1] 58.9% | [2] -4.15% | [3] 4.7% | [4] 13.4% | [5] 10.2% | [6] 24.9%

CC1(C)OC(=O)C(=Cc2cccc3ccc4ccccc4c23)C(=O)O1
inactive: [1] 31.9% | [2] 18.3% | [3] 8.9% | [4] -17.1% | [5] 40.7% | [6] 40.6%

O=C(O)CN(CC(=O)O)Cc1ccccc1
inactive: [1] -22.3% | [2] 8.7% | [3] 6.8% | [4] -71.4% | [5] 7.9% | [6] 4.2%

O=C(Cc1ccccc1)Nc1ccccc1
inactive: [1] 17.9% | [2] -21.1% | [3] 2.45% | [4] -0.3% | [5] -7.55% | [6] 17.9%

CCN(C(=N)C#N)c1ccccc1
inactive: [1] 29.8% | [2] 13.2% | [3] 10.1% | [4] 24.4% | [5] 29.9% | [6] 27.1%

CCCCC1CCCCC1=O (stereo not given)
inactive: [1] 16.4% | [2] -15.2% | [3] 3.1% | [4] 12.5% | [5] -0.45% | [6] 5.1%

C[N+]1(C)C2CC(=O)CC1C1CC12 (stereo not given)
inactive: [1] -10.2% | [2] 7.4% | [3] 4.55% | [4] -2.15% | [5] 12.1% | [6] -16%

CC1(C)CC(=O)C(C(c2ccccc2)C2C(=O)CC(C)(C)CC2=O)C(=O)C1
inactive: [1] 4% | [2] -8.9% | [3] 1.8% | [4] 2.6% | [5] 6.5% | [6] 7%

C=C(C)C1CCC2(C=O)CCC3(C)C(CCC4C5(C)CCC(O)C(C)(C)C5CCC43C)C12 (stereo not given)
inactive: [1] 25.9% | [2] 37% | [3] 25.1% | [4] 15.8% | [5] 26% | [6] 20.8%

COc1ccccc1NC(=O)C1=C(C)NC(C)=C(C(=O)Nc2ccccc2OC)C1c1ccco1
inactive: [1] -4.8% | [2] -8.65% | [3] 20.4% | [4] 4.3% | [5] 29.4% | [6] -11.9%

O=C(O)c1cc2c([nH]1)-c1cccnc1C(=O)C2=O
inactive: [1] -9.6% | [2] -11.3% | [3] -15.8% | [4] -18.8% | [5] -1.4% | [6] 14.1%

CCCCC[N+]1([O-])CCOCC1
inactive: [1] 4.05% | [2] -4.1% | [3] -7.1% | [4] -24.4% | [5] -3.1% | [6] 1.05%

CCc1sc(N)nc1-c1ccccc1
inactive: [1] -3.15% | [2] -23.9% | [3] 7.05% | [4] -1.65% | [5] 4% | [6] -8.75%

C=C1c2nc3ccccc3n2C=C(c2ccc(Cl)cc2)N1c1ccc(OC)cc1
inactive: [1] -3.95% | [2] 23.4% | [3] 19.8% | [4] 11.4% | [5] 7.7% | [6] 40.2%

CC(=O)Nc1ccc(/C=C(\NC(=O)c2ccccc2)C(=O)NNS(=O)(=O)c2ccc(C)cc2)cc1
inactive: [1] 21.6% | [2] 17.7% | [3] -9.3% | [4] -5.5% | [5] -4.2% | [6] 21.4%

C/C=C/C1OCCC(C)O1 (stereo not given)
inactive: [1] 41.3% | [2] -12% | [3] 9.1% | [4] 21.1% | [5] 4.95% | [6] 11%

NC(N)=NS(=O)(=O)c1ccc(Nc2c3ccccc3nc3c(C(=O)N4CCN(CCO)CC4)cccc23)cc1
inactive: [1] -0.4% | [2] -7.8% | [3] 2.95% | [4] 22.4% | [5] -5% | [6] -11.2%

CCCCOB(OCCCC)Oc1c(C(C)(C)C)cccc1C(C)(C)C
inactive: [1] 2.7% | [2] -4.6% | [3] -4.7% | [4] 9.8% | [5] -5.65% | [6] 3.75%

Cc1cc(CO)c(O)c(CN(CC(=O)O)CC(=O)O)c1
inactive: [1] 20.2% | [2] -14.9% | [3] 5.9% | [4] -1.4% | [5] 21.6% | [6] -0.7%

O=C1/C(=C/c2ccccc2)CN(C(=O)Oc2ccccc2)C/C1=C\c1ccccc1
inactive: [1] -21% | [2] -15.2% | [3] -12.9% | [4] 10.3% | [5] -7.05% | [6] -13.8%

CNc1ncc(-c2nnnn2-c2ccccc2)c(CN(C)C)n1
inactive: [1] -36% | [2] -3.05% | [3] -3.4% | [4] 5.1% | [5] -3.45% | [6] 25.2%

O=C(CNc1ccccc1[N+](=O)[O-])Nn1cnc2ccc(S(=O)(=O)Nc3ccccc3[N+](=O)[O-])cc2c1=O
inactive: [1] 25.8% | [2] -1.25% | [3] 39.8% | [4] 15.1% | [5] 21.2% | [6] 28.5%

C[N+]1(C)CC2C3C=C(I)C(C3)C2C1 (stereo not given)
inactive: [1] 26.8% | [2] 17.4% | [3] 15.2% | [4] 48.4% | [5] 11.9% | [6] 26.1%

COc1cccc(N2C(=O)c3c(c4[nH]c5ccccc5c4c4ccc(C(C)(C)C)cc34)C2=O)c1
inactive: [1] -19.2% | [2] -15.1% | [3] -15.4% | [4] 18.3% | [5] -34% | [6] -12.1%

O=[N+]([O-])c1ccc(N/N=C\C2C=CCCC2)c([N+](=O)[O-])c1 (stereo not given)
inactive: [1] -13.2% | [2] -0.1% | [3] -5.65% | [4] -31.8% | [5] -1.05% | [6] -19.9%

CC1CSC(=S)N1C(=O)N1C(=S)SCC1C (stereo not given)
inactive: [1] -42.4% | [2] -56.8% | [3] -52.9% | [4] -10.8% | [5] -43.9% | [6] -35.5%

O=c1[nH]c2cccnc2[nH]c1=O
inactive: [1] -8% | [2] -44% | [3] -32.8% | [4] 4% | [5] -32.5% | [6] -2.05%

COc1cc2c(cc1OC)C(=O)/C(=C/c1ccccc1)C2
inactive: [1] -16.4% | [2] -0.85% | [3] -6.4% | [4] 15.2% | [5] 36% | [6] 9.6%

Cc1cc(=O)[nH]c(Nc2nc3ccccc3[nH]2)n1
inactive: [1] 1.1% | [2] -0.75% | [3] 6.7% | [4] 20.8% | [5] -1.4% | [6] 5.9%

CCCC12C=C(OC)C(=O)C=C1OC(c1cc(OC)c(OC)c(OC)c1)C2C (stereo not given)
inactive: [1] -14.8% | [2] -23.4% | [3] -18.8% | [4] -4.45% | [5] -6.8% | [6] -13.4%

CCC1(C(=O)O)NC(=O)NC1=O (stereo not given)
inactive: [1] -2.55% | [2] -11.6% | [3] -12.3% | [4] -8.95% | [5] 4.5% | [6] -4.25%

Clc1ccc(C2N(Cc3ccccc3)CCC3CCCCN32)cc1Cl (stereo not given)
inactive: [1] -10.1% | [2] -21.6% | [3] 13.7% | [4] 26.1% | [5] -10.1% | [6] -1.4%

OC(CNc1ncccn1)(Cc1ccccc1)Cc1ccccc1
inactive: [1] 9% | [2] -5.2% | [3] 2.45% | [4] 19.1% | [5] 12% | [6] 21.2%

N#CCCc1ccc[nH]1
inactive: [1] -15.8% | [2] -8.45% | [3] -7.95% | [4] 10.6% | [5] 5.6% | [6] -5.85%

CC(C)(C)OC(=O)CC1(C)NC(C(=O)O)C(C)(C)S1 (stereo not given)
inactive: [1] 13.3% | [2] -0.65% | [3] -10.9% | [4] -9.75% | [5] 14.8% | [6] 10.8%

Nc1ncnc2c1ncn2CCCCC(=O)O
inactive: [1] -17.1% | [2] -12.2% | [3] -23.6% | [4] -2.1% | [5] -53% | [6] -15.3%

From PubChem BioAssay (NCI)
